From PubChem BioAssay (NCI) come the findings set out here.

Compounds without any hit were thinned out: in the full panel of roughly 83,000, 20% have a hit.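 The endpoint reported here, percent growth, reads 100 for growth as untreated, 0 for no net growth and -100 for all cells dead.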 Unmarked numbers belong to inactive results. Active and inactive are the calls of the source. Rule for the calls: active = growth percent below 10; inactive = the rest.

Common to all, as to assay: NCI-60 one-dose screen, 48 h (100 = growth as untreated, 0 = no growth, -100 = all killed)
Holding throughout (conditions): 10 µM unless noted

Assay [1] relates to SK-MEL-2 melanoma.
Assay [2] deals with EKVX NSCLC.
Assay [3] deals with SN12C renal.
Assay [4] deals with UO-31 renal.
Assay [5] has as its system TK-10 renal.
Assay [6] relates to ACHN renal.
Assay [7] concerns CAKI-1 renal.
For assay [8], the system named is A498 renal.
Assay [9] has as its system CCRF-CEM leukemia.
Assay [10] concerns MOLT-4 leukemia.
Assay [11] concerns SR leukemia.
Assay [12] deals with RPMI-8226 leukemia.
The test system of assay [13] is OVCAR-8 ovarian.
Assay [14] deals with OVCAR-5 ovarian.
The test system of assay [15] is OVCAR-4 ovarian.
Assay [16] has as its system SK-OV-3 ovarian.
Assay [17] has as its system IGROV1 ovarian.
Assay [18] deals with OVCAR-3 ovarian.
Assay [19] deals with HS 578T breast.
The test system of assay [20] is NCI/ADR-RES ovarian.

For `OC(COCc1ccccc1)COCc1ccccc1`, the growth was 111% in [1]; 91.5% in assay [2]; 104% in assay [3]; 91.6% in assay [4]; 109% in assay [5]; 99% in assay [6]. Moreover, the growth in assay [7] was 96.5%; in [8], 89.7%; in assay [9], 99.5%; in assay [10] it was 96.4%; in assay [11], 89.2%; in assay [12], 109%. In addition, the growth is 106% in assay [13]; 108% in assay [14]; 107% in assay [15]; 103% in assay [16]; 108% in [17]; 94.7% in assay [18]. Also, the results for the growth in assay [19] and in assay [20] were 122% and 127%, respectively.
On to `CCCCCCCCCCCCNC(=O)N[C@H](C(=O)N[C@H]1/C=C/OCCNC(=O)/C=C/[C@H](C(C)C)NC1=O)C(C)C`, for which the growth in assay [1] is 66.8%; in [2] it was 86.5%; in assay [3], 93.6%; in assay [4], 93.5%; in assay [5] it was 97.1%; in [6] it was 115%. For the same compound, the growth in assay [7] was 96.1%; in [8], 96.1%; in [9] it was 40.6%; in assay [10] it was 51.3%; in [11], 29%; in assay [12], 60.3%. For the same compound, the growth in assay [13] was 96%; in [14], 36.1%; in assay [15], 50.8%; in assay [16], 106%; in assay [17] it was 45.2%; in assay [18], 24.1%. The growth in assay [19] was 74.2%; in assay [20], 101%.
As to `CS(=O)(=O)c1ccc(C(=O)N/N=C/c2ccccc2O)cc1`, the growth was 40% in assay [1]; 25.8% in assay [2]; 58.7% in [3]; 18% in assay [4]; 45.8% in assay [5]; 28.3% in [6]. For the same compound, the growth in assay [7] was 34.9%; in assay [8], 75.2%; in [9], 15.3%; in [10], 9.19% (active); in assay [11] it was 20.4%; in [12], 48.7%. Besides, the growth in [13] is 27.9%; in [14] it was 64.7%; in [15], 43.6%; in assay [16], 39.9%; in assay [17] it was 41%; in [18] it was 22.8%. Besides, the growth is 81.5% in [19] and 29.9% in assay [20].
Turning to `Nc1nc(NC2CC2)cc(-c2cccc(Cl)c2Cl)n1`, the growth in assay [1] was 14.3%; in [2] it was 71.9%; in assay [3], 59.6%; in [4] it was 71.7%; in assay [5], 87.3%; in assay [6], 75.1%. Further, the growth is 58.5% in assay [7]; 47.7% in assay [8]; 62.3% in assay [9]; 28.4% in [10]; 14.3% in assay [11]; 74.2% in assay [12]. Further, the growth in assay [13] is 70%; in assay [14], 87.1%; in assay [15] it was 73.4%; in assay [16], 64.7%; in [17] it was 65.6%; in [18], 36.8%. For the same compound, the figures for the growth in assay [19] and in assay [20] were 64.7% and 25%, respectively.
With `O=C(CCl)N1c2ccccc2Oc2ccc3ccccc3c21`, the growth was 20.2% in assay [1]; 59.1% in assay [2]; -57.6% (active) in assay [3]; -92.1% (active) in assay [4]; -9.22% (active) in assay [5]; -95.9% (active) in [6]. Also, the growth in assay [7] is -45.6% (active); in [8], 110%; in assay [9] it was 0.604% (active); in assay [10], -4.23% (active); in assay [11], 9.32% (active); in [12] it was -24.7% (active). The growth in assay [13] was -35.5% (active); in assay [14] it was 22.4%; in [15], 20.7%; in assay [16] it was 30.7%; in assay [17], -70.2% (active); in assay [18], -95.1% (active). For the same compound, the growth in assay [19] is -12.6% (active); in assay [20], -11.9% (active).
As to `CCCCCCCCCCCCCCCCCC(=O)[O][Sn]([CH2]CCC)([CH2]CCC)[CH2]CCC`, the growth was -60.7% (active) in [1]; -40.1% (active) in assay [2]; -47.2% (active) in assay [3]; -92.4% (active) in [4]; -93.6% (active) in assay [5]; -96.8% (active) in assay [6]. For the same compound, the growth in [7] was -86.5% (active); in assay [8], -98% (active); in [9], 1.06% (active); in assay [10], 4.55% (active); in [11], 15.8%; in [12], -30.8% (active). The growth was -57% (active) in [13]; -71.1% (active) in assay [14]; -98% (active) in assay [15]; -96.2% (active) in [16]; -88.7% (active) in [17]; -100% (active) in assay [18]. In addition, the growth in assay [19] is -8.64% (active); in assay [20] it was -86.6% (active).
As for `O=C(N/N=C\c1cc(Br)ccc1O)c1ccncc1`, the growth in assay [1] is 31.4%; in assay [2], 29.6%; in [3] it was 46.5%; in assay [4], 23.4%; in assay [5], 43.7%; in assay [6], 27.3%. Further, the growth in assay [7] was 24.7%; in [8], 74.1%; in [9], 8.77% (active); in assay [10], -10.7% (active); in assay [11], 14.2%; in [12] it was 36.9%. Further, the growth in assay [13] is 27.5%; in [14] it was 54.8%; in assay [15], 36.8%; in assay [16] it was 38.3%; in assay [17], 25.2%; in assay [18], 25.1%. The figures for the growth in assay [19] and in assay [20] were 76.5% and 12.4%, respectively.
